In PubChem BioAssay (NCI):
This is part of a sample that, as a whole, favours compounds with a hit. Of some 83,000 tested, about 20% had one in any assay.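 Method: cells in 96-well plates; compound added at one concentration; 48 h incubation; percent growth measured; values under 10 scored active.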 Unmarked numbers belong to inactive results. Active and inactive are the calls of the source.

What was measured:
Experiment in all cases: NCI-60 one-dose screen, 48 h (100 = growth as untreated, 0 = no growth, -100 = all killed)
Settings in all cases: 10 µM unless noted
RPMI-8226 leukemia = tested on: RPMI-8226 leukemia
OVCAR-8 ovarian = tested on: OVCAR-8 ovarian
OVCAR-5 ovarian = tested on: OVCAR-5 ovarian
OVCAR-4 ovarian = tested on: OVCAR-4 ovarian
SK-OV-3 ovarian = tested on: SK-OV-3 ovarian
IGROV1 ovarian = tested on: IGROV1 ovarian
OVCAR-3 ovarian = tested on: OVCAR-3 ovarian
HS 578T breast = tested on: HS 578T breast
NCI/ADR-RES ovarian = tested on: NCI/ADR-RES ovarian
SR leukemia = tested on: SR leukemia

Compound | growth (RPMI-8226 leukemia) | growth (OVCAR-8 ovarian) | growth (OVCAR-5 ovarian) | growth (OVCAR-4 ovarian) | growth (SK-OV-3 ovarian) | growth (IGROV1 ovarian) | growth (OVCAR-3 ovarian) | growth (HS 578T breast) | growth (NCI/ADR-RES ovarian) | growth (SR leukemia)
CC(=O)c1cc2c(N)c(C(=O)Nc3cccc4ccncc34)sc2nc1C | 103% | 108% | 106% | 110% | 93.4% | 101% | 103% | 91.3% | 108% | –
COc1cc(/C=C\c2cc(OC)c(OC)c(OC)c2)cc(N)c1OC | 89.7% | 89.3% | 87.7% | 128% | 92.2% | 74.6% | 99.6% | 90.1% | 69.7% | –
COc1cc(C2C3=C(COC3=O)N(CCO)c3cc4c(cc32)OCO4)cc(OC)c1OC (stereo not drawn) | 15.2% | 28.4% | 27.7% | 28.5% | -24.2% (active) | 19.1% | -27.6% (active) | -6.37% (active) | 27.2% | –
O=C1/C=C/[C@@H](O)[C@@H]2C[C@@H](O)C[C@H]2/C=C/CCC[C@H](CCc2cccc3ccccc23)O1 | 22% | 17.7% | 24.6% | 14.4% | 18.1% | 5.72% (active) | -48.1% (active) | 39.5% | 2.01% (active) | –
CN1CCN(CCNc2nccc(-c3c(-c4cccc(O)c4)nc4sccn34)n2)S1(=O)=O | 48.7% | 73.3% | 68.6% | 77.5% | 47.1% | 45.7% | 81.5% | 76.7% | 101% | –
N#C/C(=C\c1ccc([N+](=O)[O-])s1)c1nc2cc(Cl)ccc2s1 | -13.4% (active) | 3.27% (active) | 63.6% | 13.4% | 65.1% | -16.2% (active) | 20.9% | 77.6% | -5.71% (active) | –
Cn1cc(-c2nc(-c3c[nH]c4c(Cl)nccc34)cs2)c2cc(F)ccc21 | 90.1% | 89.6% | 119% | 88% | 100% | 117% | 114% | 113% | 111% | –
COc1ccc(OC)c(CCn2cncc2-c2c[nH]c3ccccc23)c1 | – | 89.4% | 94.4% | 44.6% | 72.9% | 44% | 57% | – | 71.1% | 60.1%
COC(=O)c1ccc2c(c1)[n+](=O)c(C(C)=O)c(C(F)(F)F)n2[O-] | -48% (active) | 9.07% (active) | -12.9% (active) | -42% (active) | -31.4% (active) | -78.3% (active) | -92.8% (active) | -19.4% (active) | -40.7% (active) | –
CC(C)c1ccc(Nc2ccc3c(OCCCN4CCN(C)CC4)cccc3n2)cc1 | 2.88% (active) | 88.7% | 81.2% | 74.2% | 99.9% | 83.1% | 79.4% | 77% | 82% | –
Cn1cc(-c2csc(-c3c[nH]c4ccccc34)n2)c2ccnc(Cl)c21 | 53.8% | 78.3% | 127% | 48.5% | 93.9% | 91.8% | 81% | 80.8% | 81.8% | –
CCNc1nc2ccc(Nc3ccnc4cc(Cl)ccc34)cc2[nH]1 | 86.7% | 75.8% | 113% | 82.6% | 108% | 91.3% | 107% | 91.4% | 95.8% | –
COc1ccc2[nH]c(O)c(/C=c3/cc4c(c(-c5ccc(F)cc5)n3)=Nc3ccccc3-4)c2c1 | – | 75.5% | 119% | 81.6% | 115% | – | 94.7% | 78.8% | 52.1% | 6.4% (active)
CC1=C(C(=O)/C=C/c2c[nH]c3ccccc23)C(c2ccccc2)NC(=S)N1 (stereo not drawn) | 101% | 101% | 96.7% | 101% | 95.4% | 76.8% | 98.5% | 95.9% | 97.1% | –
O=C(Nc1ncc(Cc2cc(Cl)ccc2Cl)s1)c1cccs1 | 57.2% | 74.4% | 73.9% | 80% | 72.1% | 59.3% | 65.2% | 74.3% | 34.7% | –
Oc1ccc(C2c3ccccc3Oc3ccccc32)c2cccnc12 | 28.8% | 7.16% (active) | 44.9% | 30.6% | 31.4% | 20.4% | 56.5% | 77.6% | 7.48% (active) | –
CCCCCN1C=C/C(=C\C(=O)N2CCCc3ccccc32)c2ccccc21 | 43.9% | 89.3% | 99.8% | 75.2% | 95% | 77.9% | 84.5% | 94.8% | 107% | –
CC1(C)CC(=O)C2=C(C1)N(c1ccc(F)cc1F)C(N)=C(C#N)C2c1cc(Br)ccc1F (stereo not drawn) | – | 86.7% | 107% | 83.1% | 131% | 94.3% | – | 105% | 85.7% | 31%
O=C(CSc1nc2ccccc2[nH]1)NCc1ccccc1 | 101% | 104% | 95.4% | 97.6% | 101% | 102% | 105% | 97.9% | 102% | –
Cn1cc(-c2nc(-c3c[nH]c4c(Cl)nccc34)cs2)c2cc(Br)ccc21 | 78.6% | 80.2% | 97.6% | 90.5% | 95.6% | 102% | 111% | 85.6% | 97.6% | –
CCOc1cccc(-c2nc(N)nc(Nc3ccccc3SSc3ccccc3Nc3nc(N)nc(-c4cccc(OCC)c4)n3)n2)c1 | 56.4% | 59.9% | 99.7% | 71.7% | 125% | 62.6% | 80.2% | 69.2% | 19% | –
NC(=O)CSSCC(N)=O | 91.4% | 101% | 105% | 111% | 109% | 97.8% | 114% | 97.6% | 105% | –
Cc1cc2c(C(=O)NCC#N)cccc2n1-c1nc2c(c(NCc3ccccc3)n1)CCCC2 | 5.03% (active) | 8.66% (active) | 1.88% (active) | -8.8% (active) | -6.94% (active) | -22.1% (active) | -59.9% (active) | 12% | 1.16% (active) | –
O=[N+]([O-])CC(c1ccccc1)c1c[nH]c2ccccc12 (stereo not drawn) | 50.7% | 52.7% | 79.4% | 91.5% | 96.3% | 53.7% | 42.4% | 64% | 26% | –
O=C1Nc2cc(Cl)ccc2/C1=C\c1c(-c2ccc(F)cc2)nc2ccccn12 | 45.8% | 34.5% | 43.2% | -2.19% (active) | -26.3% (active) | 14% | -58.3% (active) | -4.87% (active) | -27.6% (active) | –
O=C1Nc2ccc(F)cc2/C1=C\c1c(-c2ccccc2)nc2ccccn12 | 86.5% | 74.7% | 73.7% | 94.6% | 80.7% | 47.6% | 66.4% | 71.8% | 38.1% | –
CC(C)=CCC[C@](C)(O)[C@H]1CC[C@]2(C)[C@@H]1CC[C@@H]1[C@@]3(C)C/C(=C/c4ccccc4)C(=O)C(C)(C)[C@@H]3CC[C@]12C | 79.3% | 93.4% | 102% | 89.2% | 97.8% | 101% | 103% | 91.3% | 100% | –
COc1ccc(-c2cnc3c(-c4cccc5cnccc45)cnn3c2)cc1 | 40.8% | 41.8% | 96.1% | 36.4% | 68.6% | 83.5% | 73.4% | 74% | 56.3% | –
CC(=O)[C@H]1CCC/C=C/[C@@H]2C[C@H](O)C[C@H]2[C@H](O)/C=C/C(=O)O1 | 14.2% | 11.3% | 32.3% | 18.9% | 23.9% | -5.3% (active) | -31.1% (active) | 36.9% | 3.11% (active) | –
